# Reference: PubChem BioAssay
# Active and inactive are the calls of the source. Rule as the data show it, unless noted: active = inhibition above about 80%; inactive = the rest.
# Tests used:
# [1] = target: 6-phosphogluconate dehydrogenase, decarboxylating (Homo sapiens) (UniProt P52209); experiment: inhibition of human phosphogluconate dehydrogenase – biochemical, recombinant enzyme, NADPH absorbance, primary screen (AID 1159550;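 active = at least 20% inhibition of 6-phosphogluconate dehydrogenase activity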); settings: recombinant 6PGD, NADPH absorbance 341 nm; at 10 µM; stronger effect = higher value
# Chain of 6-phosphogluconate dehydrogenase, decarboxylating (Homo sapiens) (P52209 whole entry, looked up): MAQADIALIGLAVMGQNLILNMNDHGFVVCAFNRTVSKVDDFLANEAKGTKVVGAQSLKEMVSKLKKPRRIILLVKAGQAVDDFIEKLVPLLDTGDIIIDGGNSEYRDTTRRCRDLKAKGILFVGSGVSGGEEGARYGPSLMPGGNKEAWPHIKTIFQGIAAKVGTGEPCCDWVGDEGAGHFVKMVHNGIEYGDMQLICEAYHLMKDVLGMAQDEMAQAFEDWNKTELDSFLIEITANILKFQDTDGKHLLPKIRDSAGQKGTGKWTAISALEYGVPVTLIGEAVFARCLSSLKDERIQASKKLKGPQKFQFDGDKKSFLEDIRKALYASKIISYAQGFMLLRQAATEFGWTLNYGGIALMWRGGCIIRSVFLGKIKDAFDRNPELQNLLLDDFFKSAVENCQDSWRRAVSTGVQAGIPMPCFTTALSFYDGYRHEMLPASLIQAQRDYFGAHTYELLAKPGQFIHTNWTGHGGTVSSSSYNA
# [2] = viability loss with induced miR-34 in A549 – imaging, A549 dox-inducible miR-34, nuclei and caspase counts, primary screen (AID 1347080;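 active = compounds whose cell count with miR-34 switched on is under 0.7 times the count with it off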); settings: A549 miR-34 inducible, Hoechst nuclei count, 48 h
# [3] = MELAS cybrid and Rieske KO viability enhancers – cell-based, MELAS cybrids, Rieske KO mouse fibroblasts, CellTiter-Glo, primary screen (AID 1508586;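 active = mean z-score across replicates of 1.96 or higher in either the MELAS or the Rieske mutant cell line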;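 also: z relative to plate mean and SD of compound and empty wells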); settings: low glucose
# [4] = growth inhibition, single agent or in combination, cell-based, chromothripsis tumors, cisplatin or BGB combos (AID 1671449); settings: LFS_MB_P medulloblastoma cells;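 also: cells exposed for 96 hours; 0% = vehicle DMSO and 100% = killing by high DMSO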
# [5] = growth inhibition, single agent and combos, cell-based, chromothripsis tumors, cisplatin or BGB combos (AID 1671450); settings: HDN33 neuroblastoma cells, stronger effect = higher value;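 also: cells exposed to compound for four days; 0% = vehicle DMSO and 100% = cell killing by high DMSO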
# [6] = growth inhibition, single agents and combos, ICB984, cell-based, cisplatin or BGB combos, synergistic combos for chromothripsis tumors (AID 1671451; call rule not given here;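 also: cells exposed for 96 hours before readout; 0% = vehicle DMSO and 100% = killing by high DMSO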); settings: ICB984 medulloblastoma cells, drug combinations, stronger effect = higher value
# [7] = growth inhibition, single agents and combos, LFS_MB_1R, cell-based, cisplatin or BGB combos, synergistic combos for chromothripsis tumors (AID 1671452); settings: LFS_MB_1R medulloblastoma cells, stronger effect = higher value;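 also: cells exposed for 96 hours before readout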
# [8] = growth inhibition, single agents and combos, HTB85, cell-based, BGB or cisplatin IC20 combos, synergistic combos for chromothripsis tumors (AID 1671453); settings: HTB85 osteosarcoma cells, drug combinations, stronger effect = higher value;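 also: cells exposed for 96 hours before readout; 0% = vehicle DMSO and 100% = high DMSO killing control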
# [9] = growth inhibition, single agents and combos, CRL2098, cell-based, BGB or cisplatin IC20 combos, synergistic combos for chromothripsis tumors (AID 1671454); settings: CRL2098 osteosarcoma cells, drug combinations, stronger effect = higher value;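 also: cells exposed for 96 h before readout; 0% = vehicle DMSO and 100% = killing by high DMSO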
# [10] = growth inhibition, single agents and combos, HD-MB03, cell-based, BGB or cisplatin IC20 combos, synergistic combos for chromothripsis tumors (AID 1671455; in the data active = inhibition above about 83%;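 also: 0% = vehicle DMSO and 100% = high DMSO as cytotoxic control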); settings: HD-MB03 medulloblastoma cells, stronger effect = higher value
# [11] = growth inhibition, single agents and combos, UWB1.289, cell-based, BGB or cisplatin combos, synergistic combos for chromothripsis tumors (AID 1671456); settings: UWB1.289 ovarian carcinoma cells, stronger effect = higher value;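 also: cells exposed to compound for four days; 0% = vehicle DMSO and 100% = killing by high DMSO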
# [12] = growth inhibition, single agents and combos, LFS_MB_2R, cell-based, cisplatin combos, synergistic combos for chromothripsis tumors (AID 1671457); settings: LFS_MB_2R medulloblastoma cells, stronger effect = higher value;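 also: cells exposed to compound for four days before readout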
# [13] = growth inhibition, MDA-MB-436, cell-based, BGB or cisplatin combos, synergistic combos for chromothripsis tumors (AID 1671458; call rule not given here;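 also: cells exposed for 96 hours; 0% = vehicle DMSO and 100% = killing by high DMSO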); settings: MDA-MB-436 breast carcinoma growth inhibition, drug combinations, stronger effect = higher value
# [14] = UWB1.289_BRCA1 ovarian cancer growth, cell-based, BGB or cisplatin combinations (AID 1671459); settings: UWB1.289 BRCA1 ovarian carcinoma, drug combinations, stronger effect = higher value
# [15] = drug combination toxicity in non-malignant astrocytes – cell-based, BGB or cisplatin IC20 combos, cytotoxicity control for chromothriptic childhood tumor combination screen (AID 1671460); settings: Human astrocytes, viability inhibition, drug combinations, at 0.5 µM, stronger effect = higher value;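 also: cells exposed to compounds for 96 hours before viability readout; 0% = vehicle and 100% = killing control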
# [16] = BT084 cell growth, single and combined drugs, ICGC_MB145, cisplatin and BGB IC40 combos (AID 1671461); settings: BT084 medulloblastoma cells, drug combinations, stronger effect = higher value;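 also: cells exposed to drugs for 96 hours; 0% = vehicle DMSO and 100% = high DMSO full killing control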
# [17] = RCMB18 cell growth, single agent and combined, cisplatin and BGB IC40 combos (AID 1671462); settings: RCMB18 medulloblastoma cells, stronger effect = higher value;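 also: cells exposed to compound for four days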
# [18] = CRL1545 cell growth, single agent and combined, cisplatin and BGB IC20 combos (AID 1671464); settings: CRL1545 osteosarcoma cells, stronger effect = higher value;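 also: cells exposed to compound for 96 hours before readout; 0% = vehicle DMSO and 100% = high DMSO killing control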
# [19] = blockers of cellular phospholipid synthesis – cell-based, LOPAC library, screen 4, primary screen (AID 1347384; call rule not given here); settings: animal cells, phospholipid biosynthesis inhibition screen; at 10 µM
# [20] = galactose survival enhancers in mitochondrial complex I cybrids – cell-based, galactose medium, ATP luminescence, primary screen (AID 1645843;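 active = z-score of at least 1.8 in each of two replicates, scored against plate mean and spread of sample wells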;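 also: positive z means more ATP and so rescue of galactose-driven cybrid death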); settings: complex I mutant cybrid cells, 72 h, stronger effect = higher value
# [21] = P. berghei load reduction in hepatocytes – cell-based, HepG2, luciferase luminescence, HepG2 viability, primary screen (AID 624349; in the data active = parasite load remaining mostly below about 12%, no sharp cut-off; inactive = mostly above about 10%;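 also: 100% = mean of DMSO negative control wells on the same plate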); settings: P. berghei liver stage in HepG2, luciferase luminescence, concentration not given here; parasite load remaining: stronger effect = lower value; viability: measured here: HepG2 viability without parasites
# [22] = target: Mitogen-activated protein kinase 7 (Homo sapiens) (UniProt Q13164); experiment: Gal4-ERK5 driven luciferase induction – cell-based, HTS, primary screen (AID 1508626;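 active = luciferase signal above three times the same-plate solvent-only control wells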;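 also: luciferase driven by Gal4-ERK5 fusion binding five Gal4 sites before minimal TATA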); settings: HeLa Gal4-ERK5 transactivation, 18 h, at 5 µM, stronger effect = higher value
# Chain of Mitogen-activated protein kinase 7 (Homo sapiens) (Q13164 whole entry, looked up, the tested form may be a part): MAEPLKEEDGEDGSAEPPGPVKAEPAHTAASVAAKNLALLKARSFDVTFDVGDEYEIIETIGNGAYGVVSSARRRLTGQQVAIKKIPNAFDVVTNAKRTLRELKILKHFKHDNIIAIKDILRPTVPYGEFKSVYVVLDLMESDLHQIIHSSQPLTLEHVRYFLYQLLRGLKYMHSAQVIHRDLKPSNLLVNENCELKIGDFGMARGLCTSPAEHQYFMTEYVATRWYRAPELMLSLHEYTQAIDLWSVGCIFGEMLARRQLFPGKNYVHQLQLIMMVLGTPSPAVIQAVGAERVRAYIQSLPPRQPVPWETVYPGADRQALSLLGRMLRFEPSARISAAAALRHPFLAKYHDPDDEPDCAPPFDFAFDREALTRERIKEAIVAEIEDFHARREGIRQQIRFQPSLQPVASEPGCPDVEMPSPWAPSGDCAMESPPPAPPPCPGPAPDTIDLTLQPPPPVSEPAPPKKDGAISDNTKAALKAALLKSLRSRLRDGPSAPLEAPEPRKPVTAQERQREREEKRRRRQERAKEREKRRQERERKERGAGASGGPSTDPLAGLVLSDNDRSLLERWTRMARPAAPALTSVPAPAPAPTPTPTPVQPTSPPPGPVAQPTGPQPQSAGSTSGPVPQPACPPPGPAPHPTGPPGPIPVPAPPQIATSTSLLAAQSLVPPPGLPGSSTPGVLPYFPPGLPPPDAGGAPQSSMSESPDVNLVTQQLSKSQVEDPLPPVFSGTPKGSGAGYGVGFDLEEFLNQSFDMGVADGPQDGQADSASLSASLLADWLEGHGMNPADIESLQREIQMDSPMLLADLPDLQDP
# [23] = stronger effect = lower value, cell number ratio, induced over uninduced
# [24] = measured here: relative caspase fold change +Dox/-Dox
# [25] = measured here: total cells with miR-34 induction, stronger effect = lower value
# [26] = measured here: total cells without miR-34 induction
# [27] = MELAS cybrid survival, CellTiter-Glo 48 h, stronger effect = higher value
# [28] = Rieske KO mouse fibroblast survival, CellTiter-Glo 72 h
# [29] = measured here: combination with BGB IC40, at 0.05 µM
# [30] = measured here: with BGB IC20 combination, at 0.5 µM
# [31] = measured here: with cisplatin IC20 combination, at 0.5 µM
# [32] = measured here: combination with cisplatin, at 0.5 µM
# [33] = measured here: combination with cisplatin, at 5 µM
smiles,measurement,setting,value
CN(N=O)C(=O)NC1C(O)OC(CO)C(O)C1O (configuration not stated),inhibition,[1],-8.43% (inactive)
same,fold change,[2]; [23],0.895 (inactive)
same,fold change,[2]; [24],0.982
same,cell count,[2]; [25],7750
same,cell count,[2]; [26],8650
same,z-score,[3]; [27],-0.392 (inactive)
same,z-score,[3]; [28],0.645
same,inhibition,"[4]; at 0.5 µM, stronger effect = higher value",-5.09% (inactive)
same,inhibition,"[4]; measured here: combination with BGB IC20, at 0.005 µM",2.88%
same,inhibition,"[4]; measured here: combination with BGB IC40, at 0.005 µM",-23%
same,inhibition,[4]; [29],9.79%
same,inhibition,"[4]; measured here: combination with cisplatin, at 0.5 µM, stronger effect = higher value",18.7%
same,inhibition,"[4]; measured here: combination with cisplatin, at 5 µM, stronger effect = higher value",-15%
same,inhibition,"[5]; BGB combo, at 5 µM",-42.3%
same,inhibition,[5]; at 0.5 µM,-18.9% (inactive)
same,inhibition,"[5]; cisplatin combo, at 5 µM",-31.9%
same,inhibition,[5]; [30],-17.4%
same,inhibition,[5]; [31],-13.6%
same,inhibition,"[5]; single agent, at 5 µM",-38.9%
same,inhibition,"[6]; BGB IC20 combo, at 0.005 µM",-31.3%
same,inhibition,"[6]; BGB IC40 combo, at 0.005 µM",-16.7%
same,inhibition,"[6]; BGB IC40 combo, at 0.05 µM",-24.6%
same,inhibition,[6]; at 0.5 µM,-5.69% (inactive)
same,inhibition,"[6]; cisplatin combo, at 0.05 µM",-31%
same,inhibition,"[6]; cisplatin combo, at 0.5 µM",-0.064%
same,inhibition,"[6]; cisplatin combo, at 5 µM",-5.86%
same,inhibition,"[6]; measured here: 5 uM single agent, at 5 µM",-8.73%
same,inhibition,[7]; at 0.5 µM,-12.5% (inactive)
same,inhibition,[7]; [29],0.459%
same,inhibition,[7]; [32],-24.7%
same,inhibition,[7]; [33],-26.7%
same,inhibition,[8]; at 0.5 µM,-27.9% (inactive)
same,inhibition,"[8]; measured here: with BGB IC20, at 0.5 µM",-20.4%
same,inhibition,"[8]; measured here: with BGB IC20, at 5 µM",-14.4%
same,inhibition,"[8]; measured here: with cisplatin IC20, at 0.5 µM",-29.4%
same,inhibition,"[8]; measured here: with cisplatin IC20, at 5 µM",-17.4%
same,inhibition,"[8]; single agent, at 5 µM",-23.4%
same,inhibition,[9]; at 0.5 µM,-39.9% (inactive)
same,inhibition,"[9]; measured here: combination with BGB at IC20, at 0.5 µM",-31.6%
same,inhibition,"[9]; measured here: combination with cisplatin at IC20, at 0.5 µM",-51.1%
same,inhibition,[10]; at 0.5 µM,-11.6% (inactive)
same,inhibition,"[10]; measured here: combo with BGB at IC20, at 0.5 µM",-2.88%
same,inhibition,"[10]; measured here: combo with cisplatin at IC20, at 0.5 µM",-22.4%
same,inhibition,[11]; at 0.5 µM,-9.59% (inactive)
same,inhibition,"[11]; measured here: inhibition with BGB combination, at 0.05 µM",-0.199%
same,inhibition,"[11]; measured here: inhibition with cisplatin combination, at 0.05 µM",-7.77%
same,inhibition,[12]; at 0.5 µM,-6.59% (inactive)
same,inhibition,[12]; [32],-12.5%
same,inhibition,[12]; [33],-15.1%
same,inhibition,[13]; at 0.5 µM,-6.07% (inactive)
same,inhibition,"[13]; measured here: BGB combination, at 0.5 µM",-5.12%
same,inhibition,"[13]; measured here: BGB combination, at 5 µM",4.69%
same,inhibition,"[13]; measured here: cisplatin combination, at 0.5 µM",-11.2%
same,inhibition,"[13]; measured here: cisplatin combination, at 5 µM",0.976%
same,inhibition,"[14]; BGB combination, concentration series, at 5 µM",-8.48%
same,inhibition,[14]; at 0.5 µM,-13% (inactive)
same,inhibition,"[14]; cisplatin combination, concentration series, at 5 µM",0.433%
same,inhibition,[15],-2.34% (inactive)
same,inhibition,[15]; measured here: combo with BGB IC20,-2.11%
same,inhibition,[15]; measured here: combo with cisplatin IC20,-7.96%
same,inhibition,[16]; at 0.5 µM,9.28% (inactive)
same,inhibition,"[16]; cisplatin combination, at 0.5 µM",2.65%
same,inhibition,"[16]; cisplatin combination, at 5 µM",-74.8%
same,inhibition,"[16]; measured here: BGB IC40 combination 0.05 uM, at 0.05 µM",-4.62%
same,inhibition,"[16]; single agent, at 5 µM",14.7%
same,inhibition,[17]; at 0.5 µM,8.81% (inactive)
same,inhibition,"[17]; cisplatin combo, at 5 µM",-9.42%
same,inhibition,"[17]; measured here: BGB IC40 combination, at 0.05 µM",-16.3%
same,inhibition,[17]; [32],-21.8%
same,inhibition,"[17]; single agent, at 5 µM",-8.26%
same,inhibition,[18]; at 0.5 µM,3.09% (inactive)
same,inhibition,[18]; [30],-18.9%
same,inhibition,[18]; [31],12.7%
same,inhibition,"[18]; single agent, at 0.05 µM",-1.79%
same,inhibition,"[18]; single agent, at 5 µM",-17.1%
COc1ccc(-c2cc(=O)c3c(O)c(OC)c(OC)cc3o2)cc1O,inhibition,[1],3.27% (inactive)
same,fold change,[2]; [23],1.03 (inactive)
same,fold change,[2]; [24],0.681
same,cell count,[2]; [25],5880
same,cell count,[2]; [26],5680
same,outcome,[19],inactive
same,z-score,[20],0.86 (inactive)
CN(C)CCCO[C@@H]1[C@H]2OC(C)(C)O[C@H]2O[C@@H]1[C@H](O)CO,parasite load remaining,[21],63.5% (inactive)
same,viability,[21],92.5%
same,inhibition,[1],8.75% (inactive)
same,fold change,[2]; [23],0.9 (inactive)
same,fold change,[2]; [24],1.16
same,cell count,[2]; [25],9050
same,cell count,[2]; [26],10100
same,z-score,[3]; [27],0.565 (inactive)
same,z-score,[3]; [28],-0.271
same,luciferase signal,[22],44 AU (inactive)
